Source: PubChem (several laboratories)
HCT116 bCat-KO: beta-catenin-lacking colon tumor cell growth suppression. HCT116 beta-catenin knockout viability, CellTiter-Glo, 60 h; active compounds read low. viability, % at 10 µM. actives 1.5% (n = 140,000);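 active means viability at or under a set limit, the compound median less 4 SD, cut at about 6% in these data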;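 further: 0% = Hyamine 1622 control at 20 µM and 100% = untreated cell control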
INS promoter inh: TRM-6 insulin promoter activity inhibition; actives 0.9% (n = 130,000); AID 1273; TRM-6 cells (human fetal islet line), insulin promoter-eGFP reporter, imaging; reporter expression induced with tamoxifen; inhibition, % at 2 µM;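 active means inhibition above the mean plus 3 SD, with well images judged a real hit on visual review, cut at about 60% in these data, passing the limit was not always enough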
Insulin prom up: MIN6 insulin promoter up-regulation | MIN6 insulin promoter-GFP reporter, high-content imaging; active compounds read high | z-score at 5 µM | actives 0.3% (n = 190,000) | AID 1625;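 active means z-score above 3 at 5 µM with at least 500 cells counted in the well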
L major viab: Leishmania major promastigote growth inhibition | Leishmania major promastigotes, resazurin fluorescence viability | AID 1063 | actives 9% (n = 200,000) | inhibition, % at 10 µM; in the data active means inhibition above about 50%;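 further: promastigotes grown with compound for 44 hours at 28 °C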
HCT116 PTEN-null: PTEN-deleted cell growth suppression; actives 1.2% (n = 140,000); AID 827; viability, % at 10 µM; HCT116 PTEN-null viability, CellTiter-Glo, 60 h; active compounds read low;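 active means viability at or below a set limit, 4 SD under the median of all tested compounds, cut at about 3.7% in these data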;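 further: PTEN knockout HCT116 line with beta catenin targeted HCT116 as companion control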
Autophagy mod: modulators of autophagy; MEF GFP-LC3 puncta imaging; test concentration mostly 10 µM; calls only at 10 µM (by protocol); actives 0.98% (n = 190,000);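 active means percentage of spot-positive cells more than 3 SD above its plate mean, without a fluorescence outlier flag or 80% toxicity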;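 further: spot-positive cell cutoff set from DMSO-treated cells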
Active calls of the source: *. An excerpt weighted towards active compounds, which were near 9.6% of everything screened.

What do the screens show for `O=C(NCCN1CCOCC1)c1cnn2c(-c3ccccc3)cc(-c3ccccc3)nc12`?
HCT116 bCat-KO: 55.5; INS promoter inh: 11.5; Insulin prom up: -1.26; L major viab: 99.2*; HCT116 PTEN-null: 51.4; Autophagy mod: inactive

How did COc1ccc(N2CCN(C(CNC(=O)c3cccc(Cl)c3)c3cccnc3)CC2)cc1 (stereo unspecified) do in these assays?
HCT116 bCat-KO: 72.6; INS promoter inh: inconclusive; Insulin prom up: -1.06; L major viab: 96.2*; HCT116 PTEN-null: 80.7; Autophagy mod: inactive

How did CCCCN1C(=O)/C(=C/C=C2\Oc3ccccc3N2CC)SC1=S do in these assays?
L major viab: -2.2; Autophagy mod: active

What do the screens show for `C=CCCN(C(CC(C)C)C(=O)OC)S(=O)(=O)c1ccccc1Br` (stereo unspecified)?
Insulin prom up: -0.55

Results for CCc1ccc(NC(=O)CS(=O)CC(=O)NC(C)CCc2ccco2)cc1 (stereo unspecified) ?
HCT116 bCat-KO: 91.1; L major viab: 17.7; HCT116 PTEN-null: 94.2; Autophagy mod: active

How did COc1ccc(C2=C/C(=C\c3cccc(OC(C)=O)c3)C(=O)O2)cc1 do in these assays?
HCT116 bCat-KO: 88.4; INS promoter inh: -33.3; Insulin prom up: 0.22; L major viab: 50.7*; HCT116 PTEN-null: 95.7; Autophagy mod: inactive

What do the screens show for `CCc1ccc(CNCc2cccnc2)cc1`?
HCT116 bCat-KO: 17.7; INS promoter inh: -35.0; Insulin prom up: 0.82; L major viab: 90.1*; HCT116 PTEN-null: 19.4; Autophagy mod: inactive

What do the screens show for `CC1CCC(C(C)C)C(OC(=O)CSc2nc(N)cc(=O)[nH]2)C1` (stereo unspecified)?
HCT116 bCat-KO: 73.4; INS promoter inh: 25.0; Insulin prom up: -1.02; L major viab: -3.6; HCT116 PTEN-null: 76.6; Autophagy mod: inactive

What do the screens show for `Cc1ccc(N2CC(O)(c3cccs3)[N+]3=C2CCCC3)cc1` (stereo unspecified)?
INS promoter inh: -35.3; Insulin prom up: -1.2; L major viab: 39.2; Autophagy mod: inactive

Results for CCc1sc(N(C(=O)Cc2ccccc2)c2ccccc2F)nc1-c1ccc(C)cc1 ?
HCT116 bCat-KO: 84.7; Insulin prom up: -0.33; L major viab: 6.9; HCT116 PTEN-null: 86.1; Autophagy mod: inactive

How did CC(C)C(C(=O)NCc1ccco1)N(C(=O)CNS(=O)(=O)c1ccc(Cl)cc1)C1CCCC1 (stereo unspecified) do in these assays?
HCT116 bCat-KO: 83.2; Insulin prom up: -0.41; L major viab: 89.0*; HCT116 PTEN-null: 72.7; Autophagy mod: inactive

How did CC(C)C(NC(=O)C1CCCCC1)C(=O)Nc1ccncc1 (stereo unspecified) do in these assays?
HCT116 bCat-KO: 95.9; Insulin prom up: -0.65; L major viab: -4.0; HCT116 PTEN-null: 90.7; Autophagy mod: inactive

Results for O=C(CCSc1ccccc1)Nc1ncccn1 ?
HCT116 bCat-KO: 99.5; INS promoter inh: 57.9; Insulin prom up: -0.14; L major viab: -3.1; HCT116 PTEN-null: 99.8; Autophagy mod: inactive

How did CCC(=O)N1CCc2cc(S(=O)(=O)CCC(=O)Nc3ccc(C)c(F)c3)ccc21 do in these assays?
HCT116 bCat-KO: 88.6; INS promoter inh: 0.0; L major viab: 0.0; HCT116 PTEN-null: 90.9; Autophagy mod: inactive

Results for Cc1ccc(OCC(=O)N/N=C/c2cc([N+](=O)[O-])ccc2N2CCCCC2)cc1 ?
HCT116 bCat-KO: 82.2; INS promoter inh: -30.0; Insulin prom up: -0.58; L major viab: 96.3*; HCT116 PTEN-null: 65.8; Autophagy mod: active

Results for COc1ccc(NC(=O)c2cccnc2N2CCCC2)cc1 ?
HCT116 bCat-KO: 86.9; INS promoter inh: 40.6; Insulin prom up: 0.08; L major viab: 11.8; HCT116 PTEN-null: 88.4; Autophagy mod: inactive

Results for COCCNC(=O)CNC(=S)N(Cc1ccccc1)Cc1cccnc1 ?
HCT116 bCat-KO: 92.2; L major viab: 10.5; HCT116 PTEN-null: 102.2; Autophagy mod: inactive

What do the screens show for `N#Cc1ccc(-c2ccccc2)nc1SCC(=O)c1cccc(Cl)c1`?
HCT116 bCat-KO: 102.6; INS promoter inh: -66.7; L major viab: -6.8; HCT116 PTEN-null: 99.0; Autophagy mod: active

What do the screens show for `CC1=C(C(=O)OC(C)C)C(c2cccnc2)C2=C(CC(C)(C)CC2=O)N1` (stereo unspecified)?
HCT116 bCat-KO: 94.3; INS promoter inh: -125.0; Insulin prom up: 0.43; L major viab: 92.0*; HCT116 PTEN-null: 107.7; Autophagy mod: inactive

How did CCOC(=O)C1=C(CC)Nc2ccccc2N/C1=N\S(=O)(=O)c1ccc(C(=O)OCC)cc1 do in these assays?
Insulin prom up: 0.14; L major viab: 7.7; Autophagy mod: inactive

How did Cc1ccc(CNC(=O)C(C)OC(=O)c2ccco2)cc1 (stereo unspecified) do in these assays?
HCT116 bCat-KO: 94.2; INS promoter inh: 14.3; Insulin prom up: -0.68; L major viab: -5.9; HCT116 PTEN-null: 93.0; Autophagy mod: inactive

How did O=c1[nH]c2ccc(Cl)cc2c(O)c1Cc1ccccc1 do in these assays?
INS promoter inh: 72.7*; Insulin prom up: 0.25; L major viab: -4.8; Autophagy mod: inactive

Results for COc1ccc(OCC(=O)NCCC2=CCCCC2)c([N+](=O)[O-])c1 ?
Insulin prom up: -1.1; L major viab: 10.4; Autophagy mod: inactive

How did CCC(=O)Nc1ccc(NC(=S)NC(=O)/C=C/c2ccccc2)cc1 do in these assays?
HCT116 bCat-KO: 68.8; INS promoter inh: 50.0; Insulin prom up: -0.02; L major viab: 80.7*; HCT116 PTEN-null: 65.6; Autophagy mod: inactive

What do the screens show for `O=[N+]([O-])c1ccc(-c2cnc(SC(c3ccccc3)c3ccccc3)[nH]2)cc1`?
HCT116 bCat-KO: 3.9*; Insulin prom up: -1; L major viab: 32.5; HCT116 PTEN-null: 22.7; Autophagy mod: inactive

What do the screens show for `COc1ccc(/C=N/OCC(=O)N=Nc2c(O)[nH]c3ccc(Br)cc23)cc1OC`?
HCT116 bCat-KO: 87.9; INS promoter inh: 59.3; Insulin prom up: -0.2; L major viab: 63.5*; HCT116 PTEN-null: 89.7; Autophagy mod: inactive

What do the screens show for `COc1ccc(C(O)(C(=O)NNc2ccc(C)cc2)c2cccs2)cc1` (stereo unspecified)?
HCT116 bCat-KO: 89.2; INS promoter inh: 22.9; Insulin prom up: -0.46; L major viab: 16.6; HCT116 PTEN-null: 79.7; Autophagy mod: inactive

Results for COc1ccccc1NC(=O)/C(=C/c1cccc([N+](=O)[O-])c1)c1ccccc1 ?
HCT116 bCat-KO: 74.8; INS promoter inh: 33.3; Insulin prom up: -0.19; L major viab: 89.3*; HCT116 PTEN-null: 64.8; Autophagy mod: inactive

How did CCCCN(C)C(=S)Nc1ccsc1C(=O)OC do in these assays?
L major viab: 11.4; Autophagy mod: inactive

What do the screens show for `CCc1cc2c(NCC3CCCO3)ncnc2s1` (stereo unspecified)?
HCT116 bCat-KO: 96.0; INS promoter inh: 74.2*; Insulin prom up: -1.43; L major viab: 1.0; HCT116 PTEN-null: 91.6; Autophagy mod: inactive
